Measurements published in PubChem BioAssay (NCI).
Compounds without any hit were thinned out: in the full panel of roughly 83,000, 20% have a hit.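 Percent growth is the endpoint: 0 to 100 indicates growth inhibition (40 means 60% inhibition), 0 means no net growth, and negative values indicate cell death.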 The source made the active and inactive calls. How the source made its calls: active means growth percent below 10; inactive means the rest.

Legend:
Test in all cases: NCI-60 one-dose screen, 48 h (100 = growth as untreated, 0 = no growth, -100 = all killed)
Conditions in all cases: 10 µM unless noted
SR leukemia = test system: SR leukemia
OVCAR-8 ovarian = test system: OVCAR-8 ovarian
OVCAR-5 ovarian = test system: OVCAR-5 ovarian
OVCAR-4 ovarian = test system: OVCAR-4 ovarian
SK-OV-3 ovarian = test system: SK-OV-3 ovarian
IGROV1 ovarian = test system: IGROV1 ovarian
HS 578T breast = test system: HS 578T breast
NCI/ADR-RES ovarian = test system: NCI/ADR-RES ovarian
OVCAR-3 ovarian = test system: OVCAR-3 ovarian

Measured: growth

Cc1ccc(/C=N/Nc2nc(Nc3ccccc3)nc(Nc3ccc(S(N)(=O)=O)cc3)n2)cc1
inactive: SR leukemia 35.5% | OVCAR-8 ovarian 69.2% | OVCAR-5 ovarian 84.5% | OVCAR-4 ovarian 69.6% | SK-OV-3 ovarian 110% | IGROV1 ovarian 53.4% | HS 578T breast 62.9% | NCI/ADR-RES ovarian 101%

N/C(=N\C(N)=N\c1nc2ccccc2s1)c1ccc(Cl)cc1
inactive: OVCAR-5 ovarian 94.5% | OVCAR-4 ovarian 101% | SK-OV-3 ovarian 110% | IGROV1 ovarian 92% | OVCAR-3 ovarian 98.4% | HS 578T breast 105% | NCI/ADR-RES ovarian 80.3%
active: SR leukemia -8.26%

N#Cc1c(-c2cccs2)cc(-c2cnccn2)nc1SCC(=O)N/N=C/c1ccc(Cl)cc1
inactive: SR leukemia 87.1% | OVCAR-8 ovarian 104% | OVCAR-5 ovarian 112% | OVCAR-4 ovarian 105% | SK-OV-3 ovarian 114% | IGROV1 ovarian 109% | OVCAR-3 ovarian 117% | HS 578T breast 103% | NCI/ADR-RES ovarian 102%

CCN(CC)S(=O)(=O)c1ccc(-c2nc(C(Cl)Cl)nc3cc(-c4ccc(F)cc4)nn23)cc1
inactive: SR leukemia 30.8% | OVCAR-8 ovarian 27.6% | OVCAR-5 ovarian 51.6% | SK-OV-3 ovarian 42.7% | IGROV1 ovarian 56.9% | OVCAR-3 ovarian 16.8% | HS 578T breast 36.4% | NCI/ADR-RES ovarian 23.5%

Cc1cc(NS(=O)(=O)c2ccc(NC(=O)CSc3nc4ccccc4c(=O)n3-c3ccccc3)cc2)no1
inactive: SR leukemia 97.9% | OVCAR-8 ovarian 102% | OVCAR-5 ovarian 92.7% | OVCAR-4 ovarian 102% | SK-OV-3 ovarian 106% | IGROV1 ovarian 97.6% | OVCAR-3 ovarian 109% | HS 578T breast 93.3% | NCI/ADR-RES ovarian 102%

CN(C)c1ccc(/C=N/Nc2nc(N/N=C/c3ccc(N(C)C)cc3)nc(N3CCCCC3)n2)cc1
inactive: OVCAR-8 ovarian 56.6% | OVCAR-5 ovarian 96.1% | OVCAR-4 ovarian 106% | SK-OV-3 ovarian 132% | IGROV1 ovarian 93.8% | OVCAR-3 ovarian 65.6% | HS 578T breast 106% | NCI/ADR-RES ovarian 58.3%
active: SR leukemia -14.1%

NCCNC(=O)c1cccc(COc2ccccc2NC(=O)c2cc(Cl)c(Cl)[nH]2)c1
inactive: OVCAR-8 ovarian 92.1% | OVCAR-5 ovarian 96.8% | OVCAR-4 ovarian 97.7% | SK-OV-3 ovarian 111% | IGROV1 ovarian 94.6% | OVCAR-3 ovarian 109% | HS 578T breast 103% | NCI/ADR-RES ovarian 101%
active: SR leukemia 8.2%

COc1ccc2c(c1)c(-c1nnc(N)nc1-c1c[nH]c3ccc(F)cc13)cn2C
active: OVCAR-3 ovarian 3.98%
inactive: SR leukemia 12.5% | OVCAR-5 ovarian 84.2% | OVCAR-4 ovarian 86.3% | SK-OV-3 ovarian 80.7% | IGROV1 ovarian 45.7% | HS 578T breast 49.8% | NCI/ADR-RES ovarian 75.2%

CC(=O)C1=C(C)NC(NNc2ccccc2)=NC1c1ccc([N+](=O)[O-])cc1 (centres undefined)
inactive: SR leukemia 62.4% | OVCAR-8 ovarian 91.1% | OVCAR-5 ovarian 95.9% | OVCAR-4 ovarian 84.3% | SK-OV-3 ovarian 106% | IGROV1 ovarian 82.6% | OVCAR-3 ovarian 99.7% | HS 578T breast 99.6% | NCI/ADR-RES ovarian 91.4%

COc1ccc([C@H]2C(=O)N(c3cc(OC)c(OC)c(OC)c3)[C@@H]2c2ccc(OC)c(O)c2)cc1
inactive: SR leukemia 11.4% | OVCAR-4 ovarian 63.5% | SK-OV-3 ovarian 27.5% | IGROV1 ovarian 28.2% | NCI/ADR-RES ovarian 10.4%
active: OVCAR-8 ovarian 5.81% | HS 578T breast 2.75%

N#Cc1cnc2ccc(-c3cnc4n[nH]nc4c3)cc2c1N1CCc2cc(F)c(Cl)cc21
active: SR leukemia 3.77% | OVCAR-4 ovarian -16.9% | SK-OV-3 ovarian -0.177% | IGROV1 ovarian -8.77% | HS 578T breast -10.7%
inactive: OVCAR-8 ovarian 16.7% | OVCAR-5 ovarian 31.6% | OVCAR-3 ovarian 26.2% | NCI/ADR-RES ovarian 45%

Cn1cc(-c2cc3ncnc(Nc4ccc(CC(=O)Nc5nc(C(C)(C)C)cs5)cc4)c3s2)cn1
inactive: SR leukemia 36.2% | OVCAR-8 ovarian 38.1% | OVCAR-5 ovarian 84.3% | OVCAR-4 ovarian 28.2% | SK-OV-3 ovarian 26.2% | IGROV1 ovarian 12% | OVCAR-3 ovarian 62.3% | HS 578T breast 47.3% | NCI/ADR-RES ovarian 101%

O=C(N/N=C\c1ccc([N+](=O)[O-])cc1)c1ccc2nc(-c3ccc(Br)cc3)[nH]c2c1
active: SR leukemia -3.17%
inactive: OVCAR-8 ovarian 13.5% | OVCAR-5 ovarian 44.8% | OVCAR-4 ovarian 21.3% | SK-OV-3 ovarian 45% | IGROV1 ovarian 18% | HS 578T breast 23.2% | NCI/ADR-RES ovarian 71.4%

O=C(CSc1nc2ccccc2c(=O)n1-c1ccccc1)N/N=C/c1ccc(Oc2ccc(Cl)cc2)cc1
inactive: SR leukemia 70.3% | OVCAR-8 ovarian 59.2% | OVCAR-5 ovarian 81.5% | OVCAR-4 ovarian 73.7% | SK-OV-3 ovarian 83.2% | IGROV1 ovarian 49.1% | OVCAR-3 ovarian 111% | HS 578T breast 58.9% | NCI/ADR-RES ovarian 52.7%

C#CCN(C)CCCOc1ccc(NCc2ccc(C(=O)NO)cc2)cc1Cl
inactive: SR leukemia 15.7% | OVCAR-8 ovarian 14.7% | OVCAR-5 ovarian 23.4% | OVCAR-4 ovarian 31.3% | IGROV1 ovarian 15.6% | OVCAR-3 ovarian 24.3% | HS 578T breast 25%
active: SK-OV-3 ovarian -4.09% | NCI/ADR-RES ovarian 7.57%

C#C[C@]1(O)CC[C@H]2[C@@H]3CC=C4c5sc(Nc6cc(Cl)ccc6OC)nc5CC[C@]4(C)[C@H]3CC[C@@]21C
inactive: OVCAR-8 ovarian 52.5% | OVCAR-5 ovarian 67.5% | OVCAR-4 ovarian 52.5% | IGROV1 ovarian 43.5% | OVCAR-3 ovarian 25.3% | NCI/ADR-RES ovarian 56.4%
active: SR leukemia 3.9% | SK-OV-3 ovarian -6.24% | HS 578T breast -7.86%

Cc1ccc(-c2csc(N/N=C/c3cccs3)n2)cc1
inactive: SR leukemia 56.1% | OVCAR-8 ovarian 93.6% | OVCAR-5 ovarian 122% | OVCAR-4 ovarian 59.6% | SK-OV-3 ovarian 101% | IGROV1 ovarian 86.3% | OVCAR-3 ovarian 104% | HS 578T breast 105% | NCI/ADR-RES ovarian 92.7%

O=c1nc(Nc2ccc([N+](=O)[O-])cc2O)sc2ccccc12
inactive: SR leukemia 24.2% | OVCAR-8 ovarian 24.1% | OVCAR-5 ovarian 47.4% | OVCAR-4 ovarian 36.9% | SK-OV-3 ovarian 49.2% | IGROV1 ovarian 33.2% | OVCAR-3 ovarian 14% | HS 578T breast 27.4% | NCI/ADR-RES ovarian 22.5%

Nn1c(=O)n(-c2cccc(C(F)(F)F)c2)c(=O)c2cc(-c3ccc(F)cc3F)ccc21
inactive: OVCAR-5 ovarian 47.2% | OVCAR-4 ovarian 28.8% | IGROV1 ovarian 20.9%
active: SR leukemia 6.24% | OVCAR-8 ovarian 9.99% | SK-OV-3 ovarian -8.64% | HS 578T breast 0.556% | NCI/ADR-RES ovarian 2.58%

Cc1ccc(C(=O)CSc2nnc(-c3ccc(-c4ccc(Cl)cc4)nc3C)o2)cc1
inactive: SR leukemia 96.5% | OVCAR-8 ovarian 107% | OVCAR-5 ovarian 102% | OVCAR-4 ovarian 101% | SK-OV-3 ovarian 98.1% | IGROV1 ovarian 91.6% | HS 578T breast 102% | NCI/ADR-RES ovarian 100%

COc1ccc2c(c1)C=CC1(O2)Oc2ccc(OC)cc2C=C1C (centres undefined)
inactive: SR leukemia 11.3% | OVCAR-8 ovarian 17.5% | OVCAR-5 ovarian 29.7% | OVCAR-4 ovarian 74.6% | SK-OV-3 ovarian 57.2% | IGROV1 ovarian 24.5% | HS 578T breast 22.3%
active: NCI/ADR-RES ovarian 9.17%

Cc1csc(/N=C(N)/N=C(\N)c2cccs2)n1
inactive: SR leukemia 99% | OVCAR-8 ovarian 101% | OVCAR-5 ovarian 115% | OVCAR-4 ovarian 105% | SK-OV-3 ovarian 92.3% | IGROV1 ovarian 101% | HS 578T breast 107% | NCI/ADR-RES ovarian 108%

C#Cc1cc(C(=O)Nc2ccc(CNCCN3CCOCC3)c(C(F)(F)F)c2)ccc1C
inactive: SR leukemia 67.8% | OVCAR-8 ovarian 105% | OVCAR-5 ovarian 98.6% | OVCAR-4 ovarian 79.1% | SK-OV-3 ovarian 94.1% | IGROV1 ovarian 101% | OVCAR-3 ovarian 94.1% | HS 578T breast 81.4% | NCI/ADR-RES ovarian 94.3%

COc1ccc(/C=N\NC(=O)c2cnn(CC(O)c3ccccc3)c2N)cc1OCc1ccc(Cl)cc1 (centres undefined)
inactive: SR leukemia 65.8% | OVCAR-8 ovarian 74% | OVCAR-5 ovarian 79.9% | SK-OV-3 ovarian 93.8% | IGROV1 ovarian 91.9% | HS 578T breast 43.2% | NCI/ADR-RES ovarian 72.2%

NC(=O)n1c(=O)n(-c2cccc(C(F)(F)F)c2)c(=O)c2cc(-c3ccc(F)cc3F)ccc21
inactive: OVCAR-5 ovarian 43.7% | OVCAR-4 ovarian 28.4% | IGROV1 ovarian 14.8%
active: SR leukemia 4.71% | OVCAR-8 ovarian 8.4% | SK-OV-3 ovarian -12.9% | HS 578T breast -6.46% | NCI/ADR-RES ovarian 2.36%

COc1cc(C(=O)c2cc(C(C)=O)c3ccc(C)cn23)cc(OC)c1OC
inactive: SR leukemia 26.9% | OVCAR-8 ovarian 50.6% | OVCAR-5 ovarian 59.5% | OVCAR-4 ovarian 79.7% | SK-OV-3 ovarian 77.4% | IGROV1 ovarian 41.9% | OVCAR-3 ovarian 28% | HS 578T breast 59% | NCI/ADR-RES ovarian 18.4%

CS(=O)(=O)c1ccc(/C(=N/N=C(N)N)c2ccc(F)cc2)cc1
inactive: SR leukemia 24.1% | OVCAR-8 ovarian 98.4% | OVCAR-5 ovarian 115% | OVCAR-4 ovarian 101% | SK-OV-3 ovarian 108% | IGROV1 ovarian 110% | OVCAR-3 ovarian 95.6% | HS 578T breast 93.4% | NCI/ADR-RES ovarian 95.7%
